The values that follow come from PubChem BioAssay AID602281 (The Scripps Research Institute Molecular Screening Center, 2012).

Broadly, the inhibition is the drop in the measured response relative to a control, in per cent.

Among all 360,000 compounds or so, about 2,900 (0.81%) were called active.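 How the source made its calls: active means inhibition above the mean inhibition across every tested compound plus 3 SD (cut at about 22% in these data); inactive means the rest.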 Many of the other results were omitted from the sample, so actives are more common in it than they were.

Sequence of Perilipin-5 (Homo sapiens) + 1-acylglycerol-3-phosphate O-acyltransferase ABHD5 (Homo sapiens) (Q00G26 whole entry, looked up): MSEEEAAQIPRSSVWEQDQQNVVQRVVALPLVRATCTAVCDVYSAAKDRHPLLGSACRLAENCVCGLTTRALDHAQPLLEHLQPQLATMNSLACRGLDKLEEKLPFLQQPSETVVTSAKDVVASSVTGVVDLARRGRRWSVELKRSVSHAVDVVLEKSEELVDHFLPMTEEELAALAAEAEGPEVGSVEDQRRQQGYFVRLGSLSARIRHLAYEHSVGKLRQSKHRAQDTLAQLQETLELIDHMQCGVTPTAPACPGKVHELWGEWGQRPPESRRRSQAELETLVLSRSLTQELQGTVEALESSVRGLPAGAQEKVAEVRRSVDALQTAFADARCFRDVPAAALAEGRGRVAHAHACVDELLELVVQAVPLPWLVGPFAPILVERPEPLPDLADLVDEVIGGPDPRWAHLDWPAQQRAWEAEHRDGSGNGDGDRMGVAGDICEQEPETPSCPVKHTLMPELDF
Sequence of Perilipin-5 (Homo sapiens) + 1-acylglycerol-3-phosphate O-acyltransferase ABHD5 (Homo sapiens) (Q8WTS1 whole entry, looked up): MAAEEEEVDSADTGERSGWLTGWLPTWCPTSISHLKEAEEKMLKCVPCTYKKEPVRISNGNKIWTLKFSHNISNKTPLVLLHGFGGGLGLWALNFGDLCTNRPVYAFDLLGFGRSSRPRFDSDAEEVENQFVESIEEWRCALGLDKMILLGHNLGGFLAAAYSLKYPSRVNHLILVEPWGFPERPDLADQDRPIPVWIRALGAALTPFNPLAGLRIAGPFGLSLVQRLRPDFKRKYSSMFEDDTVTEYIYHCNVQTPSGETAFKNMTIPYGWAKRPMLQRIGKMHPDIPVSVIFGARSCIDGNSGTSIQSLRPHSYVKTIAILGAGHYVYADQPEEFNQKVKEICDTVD

The assay has as its target Perilipin-5 (Homo sapiens) + 1-acylglycerol-3-phosphate O-acyltransferase ABHD5 (Homo sapiens) (UniProt Q00G26+Q8WTS1). In words: blockers of ABHD5 binding to perilipin-5 – cell lysate, split luciferase complementation, luminescence, primary screen (AID 602281).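 Further: 0% = DMSO only wells and the 100% control is not disclosed.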 Conditions: Split G. princeps luciferase complementation, 4 h, at 4 µM, active compounds read high.
Turning to `COc1ccc(CNC(=O)/C(C#N)=C/c2cccc(OC)c2OC)cc1`, the inhibition is 36% (active).

Take `O=C1C(Cl)=C(Oc2ccccc2)C(=O)c2ccccc21`: the inhibition is 84.3% (active).

For `Cc1ccc(C2=NN(C(=O)CSc3nc(N)cc(N)n3)C(c3ccco3)C2)cc1` (stereo not given), the inhibition is 12.7% (inactive).

Consider `COc1cc(NC(=S)NCCSc2ccc(C)cc2)cc(OC)c1`, for which the inhibition is -1.88% (inactive).

Turning to `COc1ccc(/C(O)=C2\C(=O)C(=O)N(Cc3ccco3)C2c2ccc(OC)cc2OC)cc1` (stereo not given), the inhibition is 28.9% (active).

Turning to `Cc1ccc(C(=O)NCC(=O)OCC(=O)Nc2cccc(S(=O)(=O)N3CCCC3)c2)cc1C`, the inhibition was -2.63% (inactive).

As for `O=C(NCCS(=O)(=O)NCc1ccc(Cl)cc1)c1ccccc1`, the inhibition was -6.46% (inactive).

For the compound `Cc1ccc(-n2nc(-c3ccco3)cc2C(=O)NCc2cccnc2)cc1`, the inhibition is 36.3% (active).

For `COc1ccc(CCNC(=O)CN(c2ccccc2)S(C)(=O)=O)cc1OC`, the inhibition was 6.8% (inactive).

For `CCc1cccc(NC(=O)CCCN2C(=O)C(c3ccccc3)Oc3cccnc32)c1` (stereo not given), the inhibition is -1.01% (inactive).

For the compound `COc1ccc(/C=C/C(=O)c2cc(Br)ccc(=O)c2O)cc1`, the inhibition was 22.1% (active).

Turning to `COc1cccc(C2CC(c3ccccc3)=NN2S(=O)(=O)c2ccccc2)c1OC` (stereo not given), the inhibition was -7.74% (inactive).

Consider `Cc1cccc(C)c1NC(=O)CCCSc1nnc(-c2ccco2)n1-c1ccccc1`, for which the inhibition was -1.49% (inactive).

Turning to `O=C(Nc1ccc(F)cc1)C(CCc1ccccc1)N1CCN(CC(=O)N2CCCC2)CC1` (stereo not given), the inhibition is -3.25% (inactive).

With `CC1(C(=O)NCc2ccc3c(c2)OCO3)CCN1C(=O)Cc1cccc2ccccc12` (stereo not given), the inhibition is 0.84% (inactive).

In the case of `Cc1ccn(C(CC(=O)c2ccc(Br)cc2)C(=O)O)n1` (stereo not given), the inhibition is 33.3% (active).

For the compound `O=C(CN1CCN(c2ccccc2F)CC1)c1ccc2c(c1)OCO2`, the inhibition is 1.72% (inactive).

On to `Cc1ccc(CN2C(=O)CCC2C(=O)NCCCN2CCCCC2C)cc1` (stereo not given), for which the inhibition is 1.42% (inactive).

As to `Cc1cccc(C)c1NC(=O)C(Cl)C(=O)c1ccccc1` (stereo not given), the inhibition was 38.3% (active).

As for `Cc1ccc(S(=O)(=O)N(C)C)cc1NC(=O)c1n[nH]c(=O)c2ccccc12`, the inhibition was 5.24% (inactive).

Regarding `O=C(Nc1ccccc1Cl)/C(Cl)=C(\Cl)S(=O)c1ccccc1` (stereo not given), the inhibition was 81.7% (active).

Consider `O=C(CNc1ccc(F)cc1F)NC(=O)NCc1ccco1`, for which the inhibition is -0.2% (inactive).

In the case of `O=C(O)c1cc2ccccc2c(=O)s1`, the inhibition is 10.5% (inactive).

`COc1cccc(C(CC(=O)NCCN2CCOCC2)NS(=O)(=O)c2ccc(C)cc2)c1OC` (stereo not given): the inhibition is 9.39% (inactive).

For `O=C(Nc1n[nH]c(C(F)(F)F)n1)c1cccs1`, the inhibition is 3.2% (inactive).

For the compound `CC(C)C1Cc2[nH][nH]c(=O)c2C(c2ccc(Cl)cc2)O1` (stereo not given), the inhibition is 4.21% (inactive).

As to `Cc1csc(NC(=O)C2CCN(S(=O)(=O)c3ccccc3)CC2)n1`, the inhibition was 2.8% (inactive).

`CCCCCNC(=O)C(c1ccc(OC)cc1)n1c(=O)c(-c2ccccc2)nc2ccccc21` (stereo not given): the inhibition was 1.61% (inactive).

Consider `COc1ccccc1/C=C/C(=O)NC1CC2CCC1C2` (stereo not given), for which the inhibition is -5.4% (inactive).

For the compound `Cc1noc(C)c1NC(=O)Nc1ccc2c(c1)C(=O)N([C@H](C)CO)C[C@H](C)[C@@H](CN(C)S(=O)(=O)c1cn(C)cn1)O2`, the inhibition is 3.26% (inactive).

With `Brc1ccc(-c2nn[nH]n2)cc1`, the inhibition is -0.33% (inactive).

With `CC1=NNC(=O)C1CC(=O)N/N=C/c1ccncc1` (stereo not given), the inhibition was 0.97% (inactive).

`CC(C)(C)C(=O)N1CCC[C@@]1(CO)C(=O)O`: the inhibition was 0.41% (inactive).

In the case of `O=C(C(=O)N1CCc2ccccc2C1)c1c[nH]c2ccccc12`, the inhibition is 0.81% (inactive).

For the compound `CN(C)C(=O)COC(=O)c1cccc(S(=O)(=O)N2CC3(C)CC2CC(C)(C)C3)c1` (stereo not given), the inhibition was -4.49% (inactive).

In the case of `CCCn1c(=O)c2[nH]c(C3CCCC3)nc2n(CCC)c1=O`, the inhibition is 4.3% (inactive).

On to `Cn1c2ccccc2c2cc(/C=C(\NC(=O)c3ccccc3)C(=O)NCC(=O)O)ccc21`, for which the inhibition was 4.74% (inactive).

For the compound `O=C(Cn1c(=O)n(Cc2ccco2)c(=O)c2ccccc21)NCC1CCCO1` (stereo not given), the inhibition is -2.17% (inactive).

As for `CC(C)(O)C#Cc1ccc(CN2CCC(CO)(CCc3ccccc3)CC2)cc1`, the inhibition was -5.13% (inactive).

With `O=C(c1cc(C2CCCCN2S(=O)(=O)c2ccccc2)on1)N1CCOCC1` (stereo not given), the inhibition was 3.58% (inactive).

Regarding `CCNC(=O)CC1C(=O)N(c2ccc(OC)cc2)C(=S)N1CCc1ccncc1` (stereo not given), the inhibition is 2.72% (inactive).

Take `Cc1cccc(C(=O)Nc2ccc(Oc3cnccn3)cc2)c1`: the inhibition was 3.4% (inactive).

In the case of `CC(OC(=O)CCCOc1ccccc1)C(=O)Nc1ccc(Cl)cn1` (stereo not given), the inhibition was -0.81% (inactive).

With `COCCNC(=O)CN(Cc1ccco1)C(=O)CCC(=O)Nc1nccs1`, the inhibition was 7.43% (inactive).

As for `O=C(c1cccnc1)N(c1cc2sc(=O)oc2c2ccccc12)S(=O)(=O)c1ccccc1`, the inhibition is 55.9% (active).

As for `CCOC(=O)c1sc(N)c(C#N)c1COC(=O)C1=COCCO1`, the inhibition is -2.21% (inactive).

For `CCCOc1ccc(C(=O)C(CCC(CNCC)C(=O)c2ccc(OCCC)cc2)CNCC)cc1` (stereo not given), the inhibition is 34.9% (active).

As to `Cc1cc(C)c2c(n1)sc1c(=O)n(-c3ccccc3)c(=O)[nH]c12`, the inhibition is 9.86% (inactive).

In the case of `Cn1c(SCC(=O)NC2CCCCC2)nnc1-c1cc2ccccc2o1`, the inhibition was -2.37% (inactive).

Take `Fc1ccc(Nc2nnns2)cc1`: the inhibition is -1.08% (inactive).

For `Cc1ccccc1CN1C[C@@H]2C[C@@H](c3cn(C)nc3-c3ccccc3)N3CCC[C@@]23C1=O`, the inhibition was 22.1% (active).

For `Cc1ccc(C(=O)CSc2nc3ccccc3c(=O)n2N)o1`, the inhibition was -5.64% (inactive).

Take `NC(=O)c1ccccc1N=Cc1ccc2ccccc2c1`: the inhibition is 2.42% (inactive).

For `COc1ccc(/C(C)=N/NC(=O)CCC(=O)Nc2ccc(Cl)cc2Cl)c(OC)c1`, the inhibition was -4.09% (inactive).

On to `Cc1cc2c(c(=O)n1C)C(C(C)C)C(C#N)=C(N)O2` (stereo not given), for which the inhibition is 1.5% (inactive).

On to `COC(=O)[C@@]12C[C@@H](CC(=O)NCc3cccc(C(F)(F)F)c3)C(=O)N(Cc3ccco3)C1=CCC(C)(C)C2`, for which the inhibition was -1.98% (inactive).

As for `O=C(/C=C/c1ccc(Cl)cc1Cl)c1cccnc1`, the inhibition is 74.7% (active).

Consider `COC(=O)COc1cccc2c(=O)n(CC(=O)NCc3ccccc3)ccc12`, for which the inhibition was -4.9% (inactive).

Take `CN(C)CCOc1cccc(Br)c1`: the inhibition is -5.46% (inactive).

For the compound `NC(=O)C(Cc1ccccc1)NC(=O)C12CC3CC(CC(C3)C1)C2` (stereo not given), the inhibition is -7.59% (inactive).

In the case of `Cc1cn(C)c(=O)n(C)c1=O`, the inhibition is -0.3% (inactive).

For the compound `COc1ccc(NC(=O)C(c2ccncc2)n2c(=O)c(-c3cc4ccccc4[nH]3)nc3ccccc32)cc1` (stereo not given), the inhibition was -4.13% (inactive).

For the compound `Cc1ccc(CSCCNC(=O)CN(c2ccc(F)cc2)S(C)(=O)=O)cc1`, the inhibition is -1.09% (inactive).

As to `FC(F)(F)C1CCCN(c2nsc3ccccc23)C1` (stereo not given), the inhibition was 28.5% (active).

On to `Cc1cccc(C)c1NC(=O)N1CC(C)OC(C)C1` (stereo not given), for which the inhibition was 5.67% (inactive).

Turning to `CC(N)C12CC3CC(CC(O)(C3)C1)C2` (stereo not given), the inhibition is -6.3% (inactive).

As to `CC1(C(=O)NCc2cccc3ccccc23)CCN1Cc1ccc(-c2ccccc2)o1` (stereo not given), the inhibition was 40.4% (active).

Turning to `N#Cc1ccccc1S(=O)(=O)N1CCN(C(=O)c2cc(-c3ccccc3)nn2-c2ccccc2)CC1`, the inhibition is -8.95% (inactive).

Take `CC[C@]12c3[nH]c4cc(CCC(=O)N(C)C)ccc4c3CCN1C(=O)[C@@H](CC(=O)NCCCN(C)C)C[C@@H]2C(=O)N1CCN(C(=O)c2ccco2)CC1`: the inhibition is -4.19% (inactive).

For `Cc1ccccc1CN1C[C@@H]2C[C@@H](c3ccc4nsnc4c3)N3CCC[C@@]23C1=O`, the inhibition is 0.89% (inactive).

As for `CSc1nnc(NC(=O)c2nc(S(=O)(=O)Cc3ccc(C)cc3)ncc2Cl)s1`, the inhibition is 32.5% (active).

As for `O=[N+]([O-])c1ccc(N=NNc2ccc([N+](=O)[O-])cc2)cc1`, the inhibition is -4.36% (inactive).

As to `c1ccc(CC2CCN(c3nc4ccccc4n4cnnc34)CC2)cc1`, the inhibition is -9.78% (inactive).

In the case of `CSCCC(C(=O)NC(C)(C)C)n1c(-c2ccccc2)nc2ccccc21` (stereo not given), the inhibition is -13.8% (inactive).

Take `COc1ccc(Cl)cc1NC(=O)CCS(=O)(=O)c1ccc(Br)cc1`: the inhibition was -6.29% (inactive).

`Cc1cc(C)cc(OCC(=O)NCc2cc(C)nc3ccccc23)c1`: the inhibition is 0.84% (inactive).

Regarding `Cc1ccc(S(=O)(=O)Cn2nnnc2CN2CCN(Cc3ccc4c(c3)OCO4)CC2)cc1`, the inhibition was -0.76% (inactive).

`O=C(Nc1nnc(Cc2ccc(Cl)cc2)s1)c1cccnc1`: the inhibition was 10% (inactive).

For the compound `N#Cc1ccc(-c2nc3c(Cl)cc(C(F)(F)F)cn3c2Cc2ccccc2C(F)(F)F)cc1`, the inhibition was 0.66% (inactive).

On to `CCn1c(CNC(=O)c2ccc(OC)c(OC)c2)nnc1SCC(=O)Nc1ccccc1`, for which the inhibition is -3.29% (inactive).

Regarding `Cc1cc(C)cc(N)c1`, the inhibition is -4.69% (inactive).

On to `O=C(Nc1ccc(S(=O)(=O)N2CCOCC2)cc1)C1CCN(S(=O)(=O)c2ccc(Cl)cc2)CC1`, for which the inhibition is -0.02% (inactive).

For the compound `O=C(O)c1cccnc1NC1CCCC1`, the inhibition was 7.94% (inactive).

Turning to `CC1Cc2ccccc2N1CC(=O)Nc1ccc2c(c1)OC(F)(F)O2` (stereo not given), the inhibition is -17.3% (inactive).

As to `CCc1ccccc1NC(=O)/C(=C/c1ccccc1)c1ccccc1`, the inhibition is -13.9% (inactive).

Take `CCc1nnc(NC(=O)c2ccco2)s1`: the inhibition was 3.45% (inactive).

As for `CNS(=O)(=O)c1cccc(C(=O)OCCCC(=O)c2ccccc2)c1`, the inhibition is 5.65% (inactive).

`COc1ccc(-n2cc(CN(C)Cc3n[nH]c(=O)[nH]3)c(-c3cccc(F)c3)n2)cc1`: the inhibition is 7.9% (inactive).

With `CN=C(c1ccccc1)c1c(C)cccc1C`, the inhibition is 4.42% (inactive).

For the compound `CCOc1cc(C(=O)Nc2c(C)ccc3nsnc23)cc(OCC)c1OCC`, the inhibition is -10.9% (inactive).

With `Cc1ccc(-c2ccc(CN3C(C(C)C)C(=O)N(Cc4cn(CCC5OCCCO5)nn4)CCS3(=O)=O)cc2)cc1` (stereo not given), the inhibition was -3.62% (inactive).

In the case of `Cc1nc(-c2ccccc2)sc1-c1nc(-c2ccccc2)ncc1S(=O)(=O)c1ccccc1`, the inhibition is 2.52% (inactive).

Regarding `CCc1ccc(OC2(C)CCN(CCOc3ccc(C)cc3)C2)cc1` (stereo not given), the inhibition is -1.92% (inactive).

`Cc1ccc2nc(-c3ccco3)c(Cc3cccc(Cl)c3)n2c1`: the inhibition was 32.1% (active).

Take `COc1ccc(C(=O)CCc2ccccc2O)c(OC)c1`: the inhibition is 0.27% (inactive).

Regarding `COc1ccc(C(=O)C2CCCN(C(=O)c3cc4nc(C)cc(C)n4n3)C2)cc1F` (stereo not given), the inhibition is 0.49% (inactive).

As for `COC(=O)c1cnn2c(C(F)(F)F)cc(-c3ccco3)nc12`, the inhibition is 32.2% (active).

For `Cc1ccc2c(c1)C1CN(C)CCC1N2S(=O)(=O)c1ccc(Oc2ccc([N+](=O)[O-])cc2)cc1` (stereo not given), the inhibition was 15.8% (inactive).

For the compound `COC(=O)Cc1ccc(N(Cc2ccccc2F)S(=O)(=O)c2ccc(Br)cc2)cc1`, the inhibition is 0.04% (inactive).

`COc1cc(N2C(=O)c3ccccc3C2=O)c(Cl)cc1C(=O)OCC(=O)N1CCOCC1`: the inhibition is -1.51% (inactive).
